Compound activity: PubChem BioAssay, Sanford-Burnham Center for Chemical Genomics
A selection: hits, their analogues and other compounds. The true share with any hit is near 4%.
NLRP3 yeast inh: NALP3 inhibition in yeast; Yeast reconstituted NLRP3/ASC/caspase-1, beta-gal luminescence, 24 h; inhibition, % at 10 µM; 0.39% of 330,000 active; AID 2825;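 active = inhibition of 50% or more; inactive = inhibition below 50%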;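 note: plate controls were induced DMSO wells for no effect and uninduced yeast grown without galactose for full effect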
NALP1 yeast inh: blocks the NALP1 inflammasome reconstituted in yeast | AID 2071 | S. cerevisiae NALP1/ASC/caspase-1 growth, X-gal OD620, 72 h | inhibition, % at 10 µM | 0.61% of 280,000 active; in the data active = inhibition mostly above about 24%, no sharp cut-off; inactive = mostly below about 32%
tim23-1 inh: tim23-1 yeast growth inhibition | S. cerevisiae tim23-1 growth, BacTiter-Glo luminescence, 24 h | inhibition, % at 20 µM | 1.3% of 330,000 active;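 active = growth inhibition of the mutant yeast at or above 50%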;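 note: temperature-sensitive mutant grown at 25 °C; plate controls were DMSO-treated mutant yeast for no effect and medium wells lacking yeast for full effect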
TIM10 inh: growth inhibitors of TIM10 yeast strain; S. cerevisiae TIM10 strain growth, BacTiter-Glo luminescence, 24 h; inhibition, % at 10 µM; 1.4% of 330,000 active;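 active = inhibition of 40% or more at the single tested concentration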;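 note: wild-type TIM10 isogenic control strain grown at permissive 25 °C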
tim10-1 inh: growth inhibitors of tim10-1 mutant yeast; S. cerevisiae tim10-1 ts strain growth, BacTiter-Glo, 24 h; inhibition, % at 20 µM; 2.2% of 330,000 active; AID 463190;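 active = inhibition of at least 40%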;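 note: mutant grown at 25 °C; 0% = DMSO wells with yeast and 100% = wells holding no yeast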
NALP3 confirm: NALP3 inhibition confirmation in yeast | 81% of 1,300 active | yeast expressing human NALP3, luminescence | shares compounds with NLRP3 yeast inh | inhibition, % at 10 µM; in the data active = inhibition above about 48%
Casp1-ASC yeast: caspase-1-ASC yeast counter-screen hit. shares compounds with NLRP3 yeast inh. yeast expressing Caspase-1-ASC, luminescence counter screen. inhibition, % at 10 µM. 66% of 1,000 active. AID 488784
NALP3 yeast rt: yeast NALP3 inhibition, confirmed on retest; shares compounds with NLRP3 yeast inh; yeast expressing human NALP3, luminescence read-out; inhibition, % at 10 µM; 53% of 1,000 active; AID 488794
tim10-1 confirm: tim10-1 yeast growth inhibition, confirmed; shares compounds with tim10-1 inh; S. cerevisiae tim10-1 ts strain growth, BacTiter-Glo, 24 h; inhibition, % at 20 µM; 56% of 7,400 active;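 active = inhibition of yeast growth at or above a set limit in either of two repeat tests at 20 µM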;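 note: tim10-1 mutant grown at permissive 25 °C to find synthetic lethal compounds; 0% = DMSO yeast wells and 100% = medium wells without yeast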
TIM10 conf: confirmation of TIM10 yeast growth inhibitors | shares compounds with TIM10 inh | S. cerevisiae tim10 strain growth, BacTiter-Glo luminescence, 24 h | inhibition, % at 10 µM | 63% of 4,600 active;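 active = inhibition of yeast growth at or above a set limit in either of two replicates at 10 µM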;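 note: this counterscreen used the strain with wild-type TIM10; 0% = yeast with DMSO and 100% = medium wells lacking yeast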
tim23-1 conf: tim23-1 yeast growth inhibition, confirmed. shares compounds with tim23-1 inh. S. cerevisiae tim23-1 growth, BacTiter-Glo luminescence, 24 h. inhibition, % at 20 µM. 83% of 4,400 active. AID 463218;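 active = inhibition above about 39% in either of two replicate wells at 20 µM, limit read from the data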;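 note: temperature-sensitive tim23-1 mutant grown at 25 °C; 0% = DMSO wells with yeast and 100% = medium wells without yeast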
* = called active by the depositor; · = no result shown; + = active, no number. Cut-off read from the data, not from the text of the source, unless noted: active = inhibition above about 50%; inactive = the rest.

SMILES	NLRP3 yeast inh	NALP1 yeast inh	tim23-1 inh	TIM10 inh	tim10-1 inh	NALP3 confirm	Casp1-ASC yeast	NALP3 yeast rt	TIM10 conf	tim23-1 conf	others
CC(Oc1ccc(Br)cc1)C(=O)Nc1nc(-c2ccccn2)cs1 (centres undefined)	51*	7	70*	37	45*	77*	89*	81*	·	50*	tim10-1 confirm=19
NNC(=O)c1c(O)c2cccc3c2n(c1=O)CCC3	62*	15	53*	24	28	76*	52*	52*	·	38
COc1ccc(-c2noc(N3CCC(C(=O)Nc4cccc(OC)c4)CC3)n2)cc1	5	8	15	0	11	·	·	·	·	·
c1ccc(-c2ncc(-c3ccn[nH]3)s2)cc1	65*	-3	56*	49*	15	84*	79*	64*	31	68*
O=C(Nc1ccc(F)cc1)C1COc2ccccc2O1 (centres undefined)	4	18	10	16	-2	·	·	·	·	·
Cc1c2ccccc2c(C)c2c1ccc1ccccc12	65*	·	77*	84*	50*	62*	·	·	88*	80*	tim10-1 confirm=47*
COc1ccc(NC(=O)COC(=O)c2cc(Cl)ccc2O)cc1S(=O)(=O)N1CCCCC1	10	·	0	-11	-9	·	·	·	·	·
CCCCOc1cccc(/C=C(\C#N)C(=O)NC2CC2)c1	51*	18	89*	36	88*	54*	38	32	·	85*	tim10-1 confirm=83*
COc1cccc(-c2c(C(=O)N/N=C/c3sccc3C)nnn2-c2nonc2N)c1	22	-4	22	6	26	·	·	·	·	·
COc1cccc(/C=C2\SC(=S)N(CCCC(=O)N3CCCCC3CCO)C2=O)c1 (centres undefined)	10	-3	52*	19	50*	·	·	·	·	55*	tim10-1 confirm=20
CCCCCCCCCCCCCCCC[n+]1ccc(/C=N/O)cc1	56*	50*	51*	50*	15	36	·	·	23	49*
N#C/C(=C\c1cccc(Br)c1)C(=O)N1CCCCC1	60*	26	81*	63*	70*	58*	68*	50*	74*	73*	tim10-1 confirm=68*
CC(CCc1ccccc1)NC(=S)NC(=O)c1ccco1 (centres undefined)	29	18	44	20	8	·	·	·	·	·
Nc1nc(-c2ccc(Oc3ccccc3)cc2)cs1	97*	98*	57*	7	11	57*	99*	99*	·	48*
S=C(Nc1ccc(Oc2ccc(NC(=S)NC3CCCCC3)cc2)cc1)NC1CCCCC1	20	0	21	16	12	·	·	·	·	·
O=C(Nc1ccc(N2CCOCC2)cc1)c1ccc([N+](=O)[O-])o1	8	-2	55*	26	55*	·	·	·	·	58*	tim10-1 confirm=29
Clc1ccc(-c2nnc(CNC3CC3)o2)cc1	10	4	9	7	3	·	·	·	·	·
S=C(Nc1ccccn1)NC1CCCCC1	17	33	37	9	40	·	·	·	·	·	tim10-1 confirm=6
O=C(NC1CCCC1)c1ccc([N+](=O)[O-])s1	11	-14	46	19	25	·	·	·	·	·
COc1ccc(Nc2cc(C)c3ccc(O)cc3n2)cc1	76*	+	51*	-25	-46	91*	·	·	·	-11
CCC(CC)C(=O)OCC(=O)NC12CC3CC(CC(C3)C1)C2	6	25	29	26	30	·	·	·	·	·
CC(C)Cn1c2ccccc2c2cc(C(=O)O)ccc21	-123	-9	21	18	31	9	·	·	·	·
CCOc1cc(S(=O)(=O)Nc2ccccc2CC)ccc1Cl	21	-3	33	10	26	·	·	·	·	·
O=C(NCCCc1ccccc1)c1c(O)nc2sccn2c1=O	63*	·	70*	31	36	77*	39	59*	·	54*
O=C(NCCc1ccc(F)cc1)c1ccc(S(=O)(=O)N2CCCC2)cc1	12	·	36	22	20	·	·	·	·	·
SMILES	NLRP3 yeast inh	NALP1 yeast inh	tim23-1 inh	TIM10 inh	tim10-1 inh	NALP3 confirm	Casp1-ASC yeast	NALP3 yeast rt	TIM10 conf	tim23-1 conf	others
O=c1c2ccccc2nc2c3ccccc3cnn12	56*	1	55*	39	-12	63*	55*	66*	·	64*
Cc1cc(NC(=O)C2CC(=O)N(c3ccc(F)cc3)C2)no1 (centres undefined)	15	24	-2	-2	-17	·	·	·	·	·
O=C(NCc1ccc(F)cc1)C1CCCN1C(=O)Nc1cccc(F)c1 (centres undefined)	18	20	19	-3	8	·	·	·	·	·
Clc1ccc(N2CCN(/N=C/c3cccnc3)CC2)cc1	27	8	25	17	25	·	·	·	·	·
Cc1nn(Cc2c(Cl)cccc2Cl)c(C)c1N	4	-2	4	-3	14	·	·	·	·	·
COc1c(O)c(=O)n2c3ccccc3c3ccnc1c32	77*	·	62*	35	36	85*	80*	82*	·	78*
O=C(N/N=C/c1ccco1)c1cc2ccccc2o1	64*	22	66*	41*	23	74*	64*	63*	12	64*
COc1ccc(C2C(C(=O)Nc3cc(OC)c(OC)c(OC)c3)c3ccccc3C(=O)N2C)cc1OC (centres undefined)	1	7	5	-4	9	·	·	·	·	·
O=C1C=C(c2cc(F)ccc2F)C[C@@H](c2ccc(F)cc2)C1	8	·	25	-15	5	·	·	·	·	·
CCOC(=O)N1CCN(S(=O)(=O)c2ccc(C(=O)N(CCCN(C)C)c3nc4ccc(Cl)cc4s3)cc2)CC1	14	8	13	20	19	·	·	·	·	·
COc1ccc(C(=O)OCN2C(=O)c3ccccc3C2=O)cc1	32	7	24	-6	16	·	·	·	·	·
FC(F)(F)Sc1ccc(NC(=S)NCc2ccccc2)cc1	53*	19	52*	53*	58*	24	·	·	59*	53*	tim10-1 confirm=70*
O=C(c1cnn2c(C(F)F)cc(-c3ccccc3)nc12)N1CCCCC1c1cccnc1 (centres undefined)	-5	·	24	5	-1	·	·	·	·	·
CC(=C/c1ccccc1)/C=N/NC(=O)c1cccs1	56*	-8	64*	35	-1	24	·	·	·	55*
CN=C1S/C(=C\c2ccc(O)c(Br)c2)C(=O)N1C	68*	20	62*	37	56*	84*	78*	72*	·	63*	tim10-1 confirm=50*
